# Results: ChEMBL document CHEMBL2218924, “A broad activity screen in support of a chemogenomic map for kinase signalling research and drug discovery” (Biochem J, 2013)
# Tests used:
# [1] = biological target: T1, Serine/threonine-protein kinase TBK1 (Homo sapiens) (UniProt Q9UHD2); settings: at 1 µM
# T1 sequence (whole entry): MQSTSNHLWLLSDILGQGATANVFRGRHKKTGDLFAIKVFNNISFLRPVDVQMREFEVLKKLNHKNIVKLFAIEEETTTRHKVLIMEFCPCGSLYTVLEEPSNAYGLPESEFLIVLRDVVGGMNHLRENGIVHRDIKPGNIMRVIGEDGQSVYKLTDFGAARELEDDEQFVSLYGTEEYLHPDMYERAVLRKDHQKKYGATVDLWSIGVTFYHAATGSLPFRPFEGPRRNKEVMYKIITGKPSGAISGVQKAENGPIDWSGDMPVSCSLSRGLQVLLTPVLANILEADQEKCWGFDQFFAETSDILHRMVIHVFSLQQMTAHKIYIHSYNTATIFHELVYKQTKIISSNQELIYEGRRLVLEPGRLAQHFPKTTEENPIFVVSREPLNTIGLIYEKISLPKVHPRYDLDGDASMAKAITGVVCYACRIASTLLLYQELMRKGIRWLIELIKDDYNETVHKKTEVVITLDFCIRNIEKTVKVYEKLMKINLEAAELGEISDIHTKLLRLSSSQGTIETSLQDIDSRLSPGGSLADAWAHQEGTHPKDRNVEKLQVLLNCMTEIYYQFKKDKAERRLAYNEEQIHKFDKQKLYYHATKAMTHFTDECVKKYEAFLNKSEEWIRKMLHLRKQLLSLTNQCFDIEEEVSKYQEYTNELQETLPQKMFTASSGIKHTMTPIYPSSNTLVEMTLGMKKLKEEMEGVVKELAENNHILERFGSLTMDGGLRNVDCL
# [2] = biological target: Insulin-like growth factor 1 receptor (Homo sapiens) (UniProt P08069); settings: at 1 µM
# [3] = biological target: Insulin-like growth factor 1 receptor (Homo sapiens) (UniProt P08069); settings: at 10 µM
# [4] = biological target: T2, Inhibitor of nuclear factor kappa-B kinase subunit alpha (Homo sapiens) (UniProt O15111); settings: at 1 µM
# T2 sequence (whole entry): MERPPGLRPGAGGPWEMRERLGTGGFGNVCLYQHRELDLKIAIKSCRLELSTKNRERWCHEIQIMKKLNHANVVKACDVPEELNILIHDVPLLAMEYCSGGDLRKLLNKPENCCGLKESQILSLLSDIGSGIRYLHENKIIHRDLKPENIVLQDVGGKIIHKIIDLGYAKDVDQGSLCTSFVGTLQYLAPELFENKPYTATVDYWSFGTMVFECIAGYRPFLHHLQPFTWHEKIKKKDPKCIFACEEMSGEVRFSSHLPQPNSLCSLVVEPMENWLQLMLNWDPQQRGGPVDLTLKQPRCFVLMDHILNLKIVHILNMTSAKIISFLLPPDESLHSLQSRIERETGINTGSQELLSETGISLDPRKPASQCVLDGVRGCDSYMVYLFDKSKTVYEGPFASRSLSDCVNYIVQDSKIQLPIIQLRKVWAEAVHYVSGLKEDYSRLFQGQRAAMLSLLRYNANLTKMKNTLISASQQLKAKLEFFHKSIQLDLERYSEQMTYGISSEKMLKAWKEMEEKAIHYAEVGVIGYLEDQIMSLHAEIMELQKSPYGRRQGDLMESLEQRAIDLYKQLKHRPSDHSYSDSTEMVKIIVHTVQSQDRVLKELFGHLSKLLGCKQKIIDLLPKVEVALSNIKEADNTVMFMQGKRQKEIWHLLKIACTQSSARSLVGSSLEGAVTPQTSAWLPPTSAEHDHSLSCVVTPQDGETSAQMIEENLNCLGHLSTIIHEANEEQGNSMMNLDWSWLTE
# [5] = biological target: T2, Inhibitor of nuclear factor kappa-B kinase subunit alpha (Homo sapiens); settings: at 10 µM
# [6] = biological target: T3, Inhibitor of nuclear factor kappa-B kinase subunit beta (Homo sapiens) (UniProt O14920); settings: at 1 µM
# T3 sequence (whole entry): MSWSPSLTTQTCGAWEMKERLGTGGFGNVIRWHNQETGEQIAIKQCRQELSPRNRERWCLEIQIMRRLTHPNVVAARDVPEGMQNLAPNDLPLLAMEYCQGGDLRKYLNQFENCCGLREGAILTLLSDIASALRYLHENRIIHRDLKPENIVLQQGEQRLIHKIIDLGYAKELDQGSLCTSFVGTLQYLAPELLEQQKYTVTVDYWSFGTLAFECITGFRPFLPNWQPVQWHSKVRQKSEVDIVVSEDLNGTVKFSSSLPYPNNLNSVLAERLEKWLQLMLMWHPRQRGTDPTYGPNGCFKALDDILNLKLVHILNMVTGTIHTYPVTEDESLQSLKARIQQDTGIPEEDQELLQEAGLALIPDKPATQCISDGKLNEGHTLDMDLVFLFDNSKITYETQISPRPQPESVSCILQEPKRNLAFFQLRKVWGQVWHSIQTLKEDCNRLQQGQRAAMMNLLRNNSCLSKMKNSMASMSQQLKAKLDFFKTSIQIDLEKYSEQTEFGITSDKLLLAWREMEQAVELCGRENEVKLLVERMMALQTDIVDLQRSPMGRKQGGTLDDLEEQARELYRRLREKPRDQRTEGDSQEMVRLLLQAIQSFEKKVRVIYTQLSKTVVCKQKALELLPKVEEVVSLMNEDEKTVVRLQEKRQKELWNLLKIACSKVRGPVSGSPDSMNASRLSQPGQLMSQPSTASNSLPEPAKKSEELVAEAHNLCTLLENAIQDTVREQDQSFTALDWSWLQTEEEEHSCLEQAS
# [7] = biological target: T3, Inhibitor of nuclear factor kappa-B kinase subunit beta (Homo sapiens); settings: at 10 µM
# [8] = biological target: T4, Serine/threonine-protein kinase TAO2 (Homo sapiens) (UniProt Q9UL54); settings: at 1 µM
# T4 sequence (whole entry): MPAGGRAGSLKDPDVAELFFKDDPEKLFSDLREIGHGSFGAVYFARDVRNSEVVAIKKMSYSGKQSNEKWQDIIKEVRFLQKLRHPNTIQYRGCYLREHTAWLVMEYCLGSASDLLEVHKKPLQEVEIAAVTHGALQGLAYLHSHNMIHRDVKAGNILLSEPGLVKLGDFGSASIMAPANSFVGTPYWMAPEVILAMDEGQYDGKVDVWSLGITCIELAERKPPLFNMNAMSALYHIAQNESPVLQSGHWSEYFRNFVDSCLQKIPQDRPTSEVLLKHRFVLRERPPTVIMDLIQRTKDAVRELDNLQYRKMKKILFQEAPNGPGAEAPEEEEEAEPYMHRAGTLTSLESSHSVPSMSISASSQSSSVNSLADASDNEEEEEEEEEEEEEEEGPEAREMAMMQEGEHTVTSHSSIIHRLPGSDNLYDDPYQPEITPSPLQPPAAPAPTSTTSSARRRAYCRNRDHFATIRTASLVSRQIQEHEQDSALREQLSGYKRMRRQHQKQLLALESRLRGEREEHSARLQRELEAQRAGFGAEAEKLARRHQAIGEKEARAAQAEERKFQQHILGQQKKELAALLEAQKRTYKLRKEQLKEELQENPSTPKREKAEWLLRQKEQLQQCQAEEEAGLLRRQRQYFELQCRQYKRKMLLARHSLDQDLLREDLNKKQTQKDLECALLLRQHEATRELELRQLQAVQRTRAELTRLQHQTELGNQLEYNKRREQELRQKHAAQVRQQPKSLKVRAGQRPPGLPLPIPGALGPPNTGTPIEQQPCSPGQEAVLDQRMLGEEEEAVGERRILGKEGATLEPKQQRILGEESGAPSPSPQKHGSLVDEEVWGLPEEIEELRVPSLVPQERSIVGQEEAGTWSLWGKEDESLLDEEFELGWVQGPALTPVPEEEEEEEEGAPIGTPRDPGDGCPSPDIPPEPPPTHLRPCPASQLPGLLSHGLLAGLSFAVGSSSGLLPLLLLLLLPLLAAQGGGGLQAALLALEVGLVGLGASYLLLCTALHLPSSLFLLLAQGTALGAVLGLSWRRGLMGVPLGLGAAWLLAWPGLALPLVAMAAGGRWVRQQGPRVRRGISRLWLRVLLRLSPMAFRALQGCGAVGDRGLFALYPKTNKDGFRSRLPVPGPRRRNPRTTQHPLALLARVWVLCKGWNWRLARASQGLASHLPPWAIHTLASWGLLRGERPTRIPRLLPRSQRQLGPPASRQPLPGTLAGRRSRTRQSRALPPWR
# [9] = biological target: T4, Serine/threonine-protein kinase TAO2 (Homo sapiens); settings: at 10 µM
# [10] = biological target: T5, Serine/threonine-protein kinase TAO3 (Homo sapiens) (UniProt Q9H2K8); settings: at 1 µM
# T5 sequence (whole entry): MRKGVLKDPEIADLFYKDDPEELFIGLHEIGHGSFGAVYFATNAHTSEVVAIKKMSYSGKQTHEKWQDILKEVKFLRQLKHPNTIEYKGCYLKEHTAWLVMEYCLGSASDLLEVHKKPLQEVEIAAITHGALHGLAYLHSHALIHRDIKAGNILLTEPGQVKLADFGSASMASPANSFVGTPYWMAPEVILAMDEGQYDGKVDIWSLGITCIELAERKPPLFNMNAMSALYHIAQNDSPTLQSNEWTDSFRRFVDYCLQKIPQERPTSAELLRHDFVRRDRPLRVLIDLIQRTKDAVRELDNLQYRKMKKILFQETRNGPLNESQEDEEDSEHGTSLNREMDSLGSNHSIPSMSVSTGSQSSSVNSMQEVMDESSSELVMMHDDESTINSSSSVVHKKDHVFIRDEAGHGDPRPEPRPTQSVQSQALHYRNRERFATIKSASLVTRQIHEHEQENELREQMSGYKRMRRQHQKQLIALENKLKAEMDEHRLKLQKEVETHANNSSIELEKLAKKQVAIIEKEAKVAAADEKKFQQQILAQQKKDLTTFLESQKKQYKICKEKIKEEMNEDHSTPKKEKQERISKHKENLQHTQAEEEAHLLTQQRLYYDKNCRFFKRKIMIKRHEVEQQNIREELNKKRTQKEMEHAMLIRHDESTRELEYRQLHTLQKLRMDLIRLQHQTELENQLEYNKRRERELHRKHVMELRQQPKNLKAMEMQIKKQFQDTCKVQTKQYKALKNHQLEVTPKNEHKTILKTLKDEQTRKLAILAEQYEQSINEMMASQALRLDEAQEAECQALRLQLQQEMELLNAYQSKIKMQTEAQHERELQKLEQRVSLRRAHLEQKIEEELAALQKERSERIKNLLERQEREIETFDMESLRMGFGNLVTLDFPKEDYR
# [11] = biological target: T5, Serine/threonine-protein kinase TAO3 (Homo sapiens); settings: at 10 µM
# [12] = biological target: T1, Serine/threonine-protein kinase TBK1 (Homo sapiens); settings: at 10 µM
# [13] = biological target: T6, TGF-beta receptor type-1 (Homo sapiens) (UniProt P36897); settings: at 1 µM
# T6 sequence (whole entry): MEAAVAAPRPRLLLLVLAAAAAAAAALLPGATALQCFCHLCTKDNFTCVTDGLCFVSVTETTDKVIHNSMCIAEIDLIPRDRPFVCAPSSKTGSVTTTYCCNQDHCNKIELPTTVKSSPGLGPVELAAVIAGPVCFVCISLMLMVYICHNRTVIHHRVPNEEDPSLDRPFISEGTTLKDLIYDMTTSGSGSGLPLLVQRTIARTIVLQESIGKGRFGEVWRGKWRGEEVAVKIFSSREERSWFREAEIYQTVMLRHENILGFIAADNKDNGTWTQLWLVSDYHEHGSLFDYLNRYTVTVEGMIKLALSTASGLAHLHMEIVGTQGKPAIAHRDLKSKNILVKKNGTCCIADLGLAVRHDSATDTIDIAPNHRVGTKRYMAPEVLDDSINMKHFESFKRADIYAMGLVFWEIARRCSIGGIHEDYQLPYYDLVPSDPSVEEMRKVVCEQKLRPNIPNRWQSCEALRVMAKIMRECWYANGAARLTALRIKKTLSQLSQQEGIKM
# [14] = biological target: T6, TGF-beta receptor type-1 (Homo sapiens); settings: at 10 µM
# [15] = biological target: Insulin receptor (Homo sapiens) (UniProt P06213); settings: at 1 µM
# [16] = biological target: Insulin receptor (Homo sapiens) (UniProt P06213); settings: at 10 µM
# [17] = biological target: Insulin receptor (Homo sapiens) (UniProt P06213); settings: at 1 µM; remark: listed apart in the source
# [18] = biological target: Insulin receptor (Homo sapiens) (UniProt P06213); settings: at 10 µM; remark: listed apart in the source
# [19] = biological target: Interleukin-1 receptor-associated kinase 1 (Homo sapiens) (UniProt P51617); settings: at 1 µM
# [20] = biological target: Interleukin-1 receptor-associated kinase 1 (Homo sapiens) (UniProt P51617); settings: at 10 µM
# Insulin receptor (Homo sapiens), sequence (P06213 28-758 limits assumed): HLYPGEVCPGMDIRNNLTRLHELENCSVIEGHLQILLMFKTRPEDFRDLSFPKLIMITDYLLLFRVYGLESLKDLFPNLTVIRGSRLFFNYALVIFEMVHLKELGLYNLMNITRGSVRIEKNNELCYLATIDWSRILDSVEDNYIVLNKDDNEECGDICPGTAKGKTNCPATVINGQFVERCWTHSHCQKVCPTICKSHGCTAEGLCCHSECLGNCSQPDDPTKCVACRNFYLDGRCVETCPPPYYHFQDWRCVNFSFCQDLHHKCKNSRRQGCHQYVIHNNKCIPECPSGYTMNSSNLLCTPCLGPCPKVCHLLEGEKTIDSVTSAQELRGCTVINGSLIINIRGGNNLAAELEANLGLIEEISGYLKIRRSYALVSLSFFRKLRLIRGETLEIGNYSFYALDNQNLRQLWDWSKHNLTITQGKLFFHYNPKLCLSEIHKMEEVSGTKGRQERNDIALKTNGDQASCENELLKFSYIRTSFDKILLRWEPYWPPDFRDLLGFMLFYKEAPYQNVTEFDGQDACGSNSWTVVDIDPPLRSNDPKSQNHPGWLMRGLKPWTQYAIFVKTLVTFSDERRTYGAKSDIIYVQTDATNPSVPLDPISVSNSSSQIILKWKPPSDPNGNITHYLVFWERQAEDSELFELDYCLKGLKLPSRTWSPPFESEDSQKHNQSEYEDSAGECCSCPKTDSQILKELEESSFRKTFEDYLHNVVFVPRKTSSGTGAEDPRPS
# Insulin receptor (Homo sapiens), sequence (P06213 763-1382 limits assumed): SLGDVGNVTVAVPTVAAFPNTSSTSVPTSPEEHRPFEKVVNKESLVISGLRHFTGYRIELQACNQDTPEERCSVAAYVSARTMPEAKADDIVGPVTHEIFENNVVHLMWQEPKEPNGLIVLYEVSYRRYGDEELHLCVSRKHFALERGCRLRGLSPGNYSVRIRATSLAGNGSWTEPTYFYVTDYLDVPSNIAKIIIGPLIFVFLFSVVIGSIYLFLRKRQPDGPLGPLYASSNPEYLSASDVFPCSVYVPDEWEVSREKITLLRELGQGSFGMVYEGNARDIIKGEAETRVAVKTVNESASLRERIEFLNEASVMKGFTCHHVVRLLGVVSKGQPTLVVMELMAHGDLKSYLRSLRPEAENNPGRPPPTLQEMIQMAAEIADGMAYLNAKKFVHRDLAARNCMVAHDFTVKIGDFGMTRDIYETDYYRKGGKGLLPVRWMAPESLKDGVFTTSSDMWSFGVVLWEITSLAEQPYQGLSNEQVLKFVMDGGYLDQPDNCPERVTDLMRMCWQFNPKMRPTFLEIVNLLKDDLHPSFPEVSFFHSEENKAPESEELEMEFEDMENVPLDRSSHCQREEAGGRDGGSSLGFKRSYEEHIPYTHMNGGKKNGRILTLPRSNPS
# Interleukin-1 receptor-associated kinase 1 (Homo sapiens), sequence (P51617 whole entry, looked up): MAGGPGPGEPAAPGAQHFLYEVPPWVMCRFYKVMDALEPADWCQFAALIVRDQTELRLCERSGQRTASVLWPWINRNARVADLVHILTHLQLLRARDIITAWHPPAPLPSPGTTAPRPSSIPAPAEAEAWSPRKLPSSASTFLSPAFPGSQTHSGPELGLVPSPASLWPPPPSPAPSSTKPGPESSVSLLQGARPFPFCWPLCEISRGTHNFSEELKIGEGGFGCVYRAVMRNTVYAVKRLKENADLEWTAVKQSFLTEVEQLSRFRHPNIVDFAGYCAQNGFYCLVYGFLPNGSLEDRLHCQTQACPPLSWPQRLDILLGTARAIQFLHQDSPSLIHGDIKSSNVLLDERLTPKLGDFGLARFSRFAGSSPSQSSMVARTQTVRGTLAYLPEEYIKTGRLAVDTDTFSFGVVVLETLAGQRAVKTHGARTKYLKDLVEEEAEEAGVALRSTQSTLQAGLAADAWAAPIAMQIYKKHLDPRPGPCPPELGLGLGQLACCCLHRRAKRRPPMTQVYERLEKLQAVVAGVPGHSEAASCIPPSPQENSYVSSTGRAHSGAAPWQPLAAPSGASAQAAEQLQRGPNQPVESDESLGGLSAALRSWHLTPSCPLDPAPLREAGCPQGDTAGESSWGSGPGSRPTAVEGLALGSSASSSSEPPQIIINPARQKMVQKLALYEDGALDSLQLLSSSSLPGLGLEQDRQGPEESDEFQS
# Insulin-like growth factor 1 receptor (Homo sapiens), sequence (P08069 31-736 limits assumed): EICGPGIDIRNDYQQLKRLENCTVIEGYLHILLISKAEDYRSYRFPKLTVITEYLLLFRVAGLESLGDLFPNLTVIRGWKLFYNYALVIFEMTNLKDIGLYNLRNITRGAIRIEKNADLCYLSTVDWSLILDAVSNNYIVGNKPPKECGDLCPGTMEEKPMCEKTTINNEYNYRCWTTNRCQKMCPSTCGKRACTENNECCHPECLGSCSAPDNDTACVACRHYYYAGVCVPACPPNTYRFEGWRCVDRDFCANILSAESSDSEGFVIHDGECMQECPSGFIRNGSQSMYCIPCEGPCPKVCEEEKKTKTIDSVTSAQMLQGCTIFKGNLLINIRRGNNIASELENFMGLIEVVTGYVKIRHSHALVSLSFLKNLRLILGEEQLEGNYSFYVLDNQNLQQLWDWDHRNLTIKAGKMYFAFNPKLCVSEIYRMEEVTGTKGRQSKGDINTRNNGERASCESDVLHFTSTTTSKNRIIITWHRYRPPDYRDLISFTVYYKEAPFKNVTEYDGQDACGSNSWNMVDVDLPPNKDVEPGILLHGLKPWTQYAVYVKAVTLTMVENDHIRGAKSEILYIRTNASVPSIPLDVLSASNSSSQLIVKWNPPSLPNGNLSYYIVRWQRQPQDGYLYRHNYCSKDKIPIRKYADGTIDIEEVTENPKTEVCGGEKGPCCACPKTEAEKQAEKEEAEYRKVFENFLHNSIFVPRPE
# Insulin-like growth factor 1 receptor (Homo sapiens), sequence (P08069 741-1367 limits assumed): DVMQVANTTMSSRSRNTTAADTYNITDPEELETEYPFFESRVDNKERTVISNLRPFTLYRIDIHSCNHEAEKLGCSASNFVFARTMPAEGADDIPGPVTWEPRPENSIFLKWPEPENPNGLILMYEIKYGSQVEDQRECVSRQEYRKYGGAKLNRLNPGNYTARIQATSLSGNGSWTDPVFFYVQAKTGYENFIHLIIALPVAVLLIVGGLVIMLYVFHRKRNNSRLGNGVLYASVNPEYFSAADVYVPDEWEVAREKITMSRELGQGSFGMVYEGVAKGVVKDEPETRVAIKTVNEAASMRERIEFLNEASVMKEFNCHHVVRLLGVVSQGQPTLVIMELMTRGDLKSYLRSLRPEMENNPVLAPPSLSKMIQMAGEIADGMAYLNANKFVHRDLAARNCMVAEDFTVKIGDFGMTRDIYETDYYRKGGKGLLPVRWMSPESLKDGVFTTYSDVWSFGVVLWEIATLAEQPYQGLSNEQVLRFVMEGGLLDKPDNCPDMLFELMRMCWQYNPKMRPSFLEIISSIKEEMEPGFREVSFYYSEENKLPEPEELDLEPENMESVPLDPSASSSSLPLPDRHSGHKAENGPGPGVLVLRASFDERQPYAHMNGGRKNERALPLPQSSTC
Compound,residual activity [1] [%],residual activity [2] [%],residual activity [3] [%],residual activity [4] [%],residual activity [5] [%],residual activity [6] [%],residual activity [7] [%],residual activity [8] [%],residual activity [9] [%],residual activity [10] [%],residual activity [11] [%],residual activity [12] [%],residual activity [13] [%],residual activity [14] [%],residual activity [15] [%],residual activity [16] [%],residual activity [17] [%],residual activity [18] [%],residual activity [19] [%],residual activity [20] [%]
CCc1nc(-c2ccc(OC)cc2)[nH]c1-c1ccncc1,108,104,107,100,104,119,112,,,,,,,,,,,,,
O=C1Nc2ccc3ncsc3c2/C1=C/c1c[nH]cn1,7,94,60,8,1,68,25,33,10,17,6,0,68,38,85,31,80,36,28,7
c1cc(-c2cnn3cc(-c4ccc(OCCN5CCCCC5)cc4)cnc23)ccn1,64,,,,86,,85,,,,82,13,78,30,138,,,,23,2
O=[N+]([O-])/C=C/c1ccc2c(c1)OCO2,87,103,91,91,94,98,95,107,81,90,100,81,90,101,117,85,96,102,95,83
